This is part of a sample that, as a whole, favours compounds with a hit. Of some 83,000 tested, about 20% had one in any assay.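 Interpretation: 100, growth as untreated; towards 0, rising growth inhibition; 0, no net growth; 0 to -100, cell death. Compounds scoring below 10 were considered active.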 The source made the active and inactive calls.
Each compound was assayed on NCI-H322M lung (assay: NCI-60 one-dose screen, 48 h (100 = growth as untreated, 0 = no growth, -100 = all killed)). Conditions: 10 µM unless noted.
`CCN(C(=O)c1cc2ncccc2[nH]1)[C@H]1CCC[C@@H](NCc2cccc(F)c2)C1` was tested, and the growth was 80.6% (inactive).
In the case of `COc1ccc(/C=C/C(=O)/C=C/c2cc3ccc(Cl)cc3[nH]c2=O)cc1`, the growth is reported as 97.2% (inactive).
In the case of `CCc1c(C(=O)Nc2ccc3ccccc3c2)[nH]c(C)c1C(C)=O`, the growth is reported as 98.9% (inactive).
`Cc1cnc(NC(=O)C(Cc2ccccc2)NC(=O)c2ccccc2)s1` (stereo not drawn) was tested, and the growth was 105% (inactive).
For `O=C1Nc2ccc(Br)cc2C1=N/C=c1\[nH]c(=O)/c(=C/c2ccc(Cl)cc2)s1`, the growth was 93.2% (inactive).
`CC/C(=C(\c1ccc(O)cc1)c1ccc(OCCN(C)CCN(C)C(=O)CCC(=O)c2c(C)[nH]c(/C=C3\N=C(c4ccc[nH]4)C=C3OC)c2C)cc1)c1ccccc1` was tested, and the growth was 70.4% (inactive).

Each compound was assayed on HOP-62 NSCLC in the same assay as above. Conditions: 10 µM unless noted.
`COc1ccc(S(=O)(=O)N2CCN(c3cc4c(cc3F)c(=O)c(C(=O)O)cn4C3CC3)CC2)c(OC)c1` was tested, and the growth was 86.6% (inactive).
`CCC(C)NCC(=O)O` (stereo not drawn) was tested, and the growth was 98.2% (inactive).
With `O=C(O)Cc1ccc2c(c1)Cc1cccnc1O2` the growth was 106% (inactive).
In the case of `COc1cc(Cn2c(SCC(=O)Nc3ccc(Cl)cc3)nc3ccccc3c2=O)cc(OC)c1OC`, the growth is reported as 54% (inactive).
In the case of `CC(C)(C)OC(=O)N[C@@H](Cc1ccccc1)C(=O)N(Cc1ccccc1)C1(C(=O)NCc2ccccc2)CCN(Cc2ccccc2)CC1`, the growth is reported as 56.2% (inactive).
In the case of `COC(=O)C(CC(=O)c1ccc(-c2ccccc2)cc1)c1ccccc1` (stereo not drawn), the growth is reported as 75.1% (inactive).
For `C=C1C(=O)O[C@H]2[C@H]1CC/C(Cn1cc(-c3ccccc3C(F)(F)F)nn1)=C\CC[C@@]1(C)O[C@@H]21`, the growth was 37.3% (inactive).
For `O=C(O)C(=Cc1c2ccccc2cc2ccccc12)C(=O)O`, the growth was 105% (inactive).
With `CN(C)c1nc(N)c(N=O)c(N)n1` the growth was 107% (inactive).
For `CCCCCCC[C@@H](O)CC(=O)N[C@H](CCCCN)C(=O)N[C@H](Cc1c[nH]c2ccccc12)C(=O)NC(CCCCN)C(=O)N[C@H](CC(C)C)C(=O)N[C@H](Cc1ccccc1)C(=O)N[C@H](CCCCN)C(=O)N[C@H](CCCCN)C(=O)N[C@H](CC(C)C)C(=O)N1CCCC1C(=O)N[C@H](CCCCN)C(=O)N[C@H](Cc1ccccc1)C(=O)N[C@H](CC(C)C)C(=O)N[C@H](Cc1c[nH]cn1)C(=O)N[C@H](CC(C)C)C(=O)N[C@H](C)C(=O)N[C@H](CCCCN)C(=O)N[C@H](CCCCN)C(=O)N[C@H](Cc1ccccc1)C(=O)O` (stereo partly drawn), the growth was -59% (active).
For `O=S(=O)(NCCCNc1cc(-c2cn(-c3ccccc3)nc2-c2cccc(O)c2)ccn1)c1cccc2ccccc12`, the growth was 47.3% (inactive).
`O=C(NCCCN1CCN(CCCNC(=O)C2CCCCC2)CC1)C1CCCCC1` was tested, and the growth was 94.7% (inactive).
With `CCN(Cc1ccc(CN(CC)C(=O)C(Cl)(Cl)Cl)cc1)C(=O)C(Cl)(Cl)Cl` the growth was 98.2% (inactive).
`CCOC(=O)CC(C#N)(CC(=O)OCC)C(=O)OCC` was tested, and the growth was 117% (inactive).
For `COc1ncc(-c2ccc3ncnc(Nc4cccc(Cl)c4)c3c2)cc1NS(=O)(=O)C1CC1`, the growth was 43.9% (inactive).
For `Cc1cc(C)c(S(=O)(=O)N2CCN(c3cc4c(cc3F)c(=O)c(C(=O)O)cn4C3CC3)CC2)c(C)c1`, the growth was 57.3% (inactive).
`COc1ccc(/C=C/C(=O)OCC(=O)NNC(=O)c2ccccc2)cc1OC` was tested, and the growth was 84.1% (inactive).
In the case of `O=C1c2ccccc2C(=O)c2c1oc1oc3c(c(=O)c21)c(=O)n(-c1ccccc1)c1ccccc31`, the growth is reported as 36.1% (inactive).
In the case of `O=C(Nc1ccc(Cl)cc1)c1cc(-c2ccc(F)cc2)c2sc(=O)[nH]c2n1`, the growth is reported as 6.64% (active).
With `CC(C)(C)c1ccc(S(=O)(=O)Oc2ccc3c4c(c(=O)oc3c2)CCCCC4)cc1` the growth was 85.2% (inactive).
For `CCN(CC)CCSc1c2ccc(Cl)cc2nc2ccc(OC)cc12`, the growth was 75.9% (inactive).
`Cc1ccc(OCCn2c(C)nn(-c3ccc(Cl)cc3)c2=O)cc1` was tested, and the growth was 103% (inactive).
For `O=C(CN1CCN(c2cc3c(cc2F)c(=O)c(C(=O)O)cn3C2CC2)CC1)Nc1ccc(C(=O)/C=C/c2ccc(Cl)cc2)cc1`, the growth was 107% (inactive).
For `CCC(c1ccc(OC)cc1)C(CC)c1ccc(OCC[N+](C)(C)C)cc1` (stereo not drawn), the growth was 73.9% (inactive).
In the case of `O=C(C[N+](=O)[O-])c1ccc(Cl)cc1`, the growth is reported as 104% (inactive).
For `O=C(CCC(=O)OC1CCCC1)OC1CCCC1`, the growth was 109% (inactive).
`CCOC(=O)c1ccccc1NC(c1ccccc1)c1ccc2cccnc2c1O` (stereo not drawn) was tested, and the growth was 16.4% (inactive).

From PubChem BioAssay (NCI)
